Assay results taken from PubChem BioAssay (NCI).
This is part of a sample that, as a whole, favours compounds with a hit. Of some 79,000 tested, about 15% had one in any assay. The source made the active and inactive calls. No stated cut-off is given here; in the data, active means growth inhibition above about 70%; inactive means the rest. Where a SMILES comes first, the peptide text is derived from it. [ ]: non-standard residue; d: D form. The star is where a group is joined. Nle = CCCC[CH](N)C(=O)O; Cbz = O=C(OCc1ccccc1)*; OBn = c1ccc(CO*)cc1

What was measured:
[1] = NCI Yeast Anticancer Drug Screen. Data for the rad50 strain (AID 155);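 further: 0% = growth of vehicle-only cultures of the same strain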; settings: S. cerevisiae rad50 strain growth inhibition; at 50.0 µM; hits give high values
How it was run: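 DNA repair mutant yeast, compound exposure, growth read-out; inhibition is taken relative to vehicle.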

[2] = NCI Yeast Anticancer Drug Screen. Data for the mec2-1 strain (AID 157); settings: S. cerevisiae mec2-1 strain, at 50.0 µM, hits give high values
How it was run: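 Each compound was tested on mec2-1 yeast, a strain altered in DNA damage repair or cell cycle control. Growth inhibition is reported relative to vehicle.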

[3] = NCI Yeast Anticancer Drug Screen. Data for the sgs1 mgt1 strain (AID 161);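 further: 0% = growth of cultures given vehicle only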; settings: S. cerevisiae sgs1 mgt1 strain, at 50.0 µM, hits give high values
How it was run: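 Read-out: growth inhibition vs vehicle controls. Cells: mutant yeast strain deficient in DNA damage repair.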

[4] = NCI Yeast Anticancer Drug Screen. Data for the cln2 rad14 strain (AID 165);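 further: 0% = growth equal to vehicle treated cultures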; settings: S. cerevisiae cln2 rad14 strain, at 50.0 µM, hits give high values
How it was run: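 Test compounds were added to cln2 rad14 yeast cultures; inhibition of growth was then determined by comparison with vehicle treatment.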

[5] = NCI Yeast Anticancer Drug Screen. Data for the bub3 strain (AID 167); settings: S. cerevisiae bub3 mutant strain, at 50.0 µM, hits give high values
How it was run: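 In this screen, a yeast mutant lacking normal mitotic checkpoint function is challenged with compound. Relative growth versus vehicle gives the inhibition value.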

[6] = NCI Yeast Anticancer Drug Screen. Data for the mlh1 rad18 strain (AID 175); settings: S. cerevisiae mlh1 rad18 strain growth inhibition; at 50.0 µM; hits give high values
How it was run: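 Inhibition values reflect reduced growth of mutant yeast versus vehicle-treated controls following compound exposure; the mutations affect DNA damage repair.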

Measured: growth inhibition

CC(=O)CC(=O)Nc1cccc(C)c1C
inactive: [1] -8.1% | [2] -15.2% | [3] 15.3% | [4] -1.7% | [5] 9.3% | [6] -5.6%

COc1ccc(/C=C/c2c([N+](=O)[O-])c(=O)n(C)c(=O)n2C)cc1
inactive: [1] -14.7% | [2] 0.95% | [3] -3.1% | [4] 16.1% | [5] 2.65% | [6] -10.2%

NC(=Nc1ccccc1)c1ccc(Cl)cc1
active: [2] 96.5% | [4] 97.2% | [5] 98.6% | [6] 87.7%
inactive: [1] 66.2% | [3] 45.4%

O=CNCC1(c2ccccc2)CCN(Cc2ccccc2)CC1
inactive: [1] -2.4% | [2] -23.8% | [3] 3.4% | [4] 2.05% | [5] 3.55% | [6] 8.45%

CC(C)(C)[Si](C)(C)OCCc1ccccc1C1CC2(S(=O)(=O)c3ccccc3)ON1CC2S(=O)(=O)c1ccccc1 (stereo not given)
inactive: [1] 15.1% | [2] -1.7% | [3] -8.2% | [4] -12.6% | [5] 8.4% | [6] 21.4%

CCC1=C(CC2NCCc3ccccc32)CC2c3cc(OC)c(OC)cc3CCN2C1 (stereo not given)
inactive: [1] -9.9% | [2] -12.1% | [3] -14.7% | [4] 3.9% | [5] -28% | [6] -11.1%

CC(CO)(CO)N1C(=O)c2cccc3cc([N+](=O)[O-])cc(c23)C1=O
inactive: [1] 31.4% | [2] 29.1% | [3] 50.1% | [4] 31.1% | [5] 35.2% | [6] 14.3%

CCOC(=O)C1(C(=O)OCC)CCCN1C(=O)[C@H](CNC(=O)OC(C)(C)C)NC(=O)OCc1ccccc1
inactive: [1] 32.1% | [2] 12.8% | [3] -10.9% | [4] -0.45% | [5] -30.1% | [6] -79.8%

CCOC(=O)C1SCCC1(C)O (stereo not given)
inactive: [1] 18.9% | [2] 21.7% | [3] 16.6% | [4] 16.8% | [5] 3.55% | [6] 12.7%

COc1c(C)c(C)c(OC(C)=O)c(C)c1Br
inactive: [1] -10.2% | [2] -4.9% | [3] -1.95% | [4] -3.1% | [5] -2.1% | [6] -9.3%

CCCCC(NC(=O)C1CCCN1C(=O)OCc1ccccc1)C(=O)OCc1ccccc1 (stereo not drawn) (Cbz-Pro-[Nle]-OBn; configuration not given here)
inactive: [1] 12.4% | [2] 12.2% | [3] 11.4% | [4] -10.9% | [5] -5.45% | [6] 15.9%

CCCCOc1ccccc1C(=O)OC
inactive: [1] 23.9% | [2] 5.55% | [3] 21.8% | [4] -0.6% | [5] 9.4% | [6] 18.5%

N#CCc1c(Cl)ccc(Cl)c1Cl
inactive: [1] 37% | [2] 45.6% | [3] 44.6% | [4] 3.9% | [5] 58.8% | [6] 39.5%

CC(=O)[C@H]1CC[C@H]2[C@@H]3CCC4=CC(=O)CC[C@]4(C)[C@H]3C[C@H](OS(=O)(=O)c3ccc(C)cc3)[C@]12C
inactive: [1] 20.3% | [2] 18.1% | [3] 31.2% | [4] 38.7% | [5] 12.1% | [6] 15.4%

O=C1CCCC1C(O)(C(F)(F)F)C(F)(F)F (stereo not given)
inactive: [1] -24.8% | [2] -19.9% | [3] -8.05% | [4] 16.6% | [5] -12% | [6] -21.1%

CN(C)Cc1c(CC(O)(c2ccccc2)c2ccccc2)ccc2ccccc12
inactive: [1] 10.8% | [2] -4.75% | [3] -12.2% | [4] -0.55% | [5] -1.2% | [6] 5.6%

CCC1(C)C(=O)NC(=O)N1C(C)=O (stereo not given)
inactive: [1] -5.1% | [2] -21.4% | [3] -3.85% | [4] -44.2% | [5] -12.3% | [6] -7.55%

CCOC(=O)C1S(=O)(=O)OCCOS1(=O)=O
inactive: [1] -19.2% | [2] -26.6% | [3] -7.45% | [4] 0.75% | [5] -14.8% | [6] -27.8%

COC(=O)C1=C(C(=O)OC)SC(=C2C3=C(SC(C(=O)OC)=C(C(=O)OC)S3)c3ccccc32)S1
inactive: [1] 31.1% | [2] -2.15% | [3] 21.9% | [4] 18.9% | [5] -4.6% | [6] 21.2%

CCOC(=O)c1cc2cc(C)cc(C(=O)c3ccc([N+](=O)[O-])cc3)c2[nH]1
inactive: [1] 15.1% | [2] 25.4% | [3] 30.6% | [4] 4.15% | [5] -0.55% | [6] -16.3%

CCC1(C)OCC(CCCCO)O1 (stereo not given)
inactive: [1] -16.2% | [2] -14.9% | [3] -9.4% | [4] -34.9% | [5] -11.4% | [6] 14.3%

Cc1ccccc1N(C)S(=O)(=O)c1ccccc1[N+](=O)[O-]
inactive: [1] -12% | [2] -41.5% | [3] 8.45% | [4] -5.6% | [5] 20.2% | [6] -10.2%

O=C([O-])C[n+]1ccccc1
inactive: [1] -11.3% | [2] -2.75% | [3] -14.5% | [4] -35.9% | [5] -19.1% | [6] -14.4%

Cc1nc(N)c(N2CCN(Cc3ccccc3)CC2)c(=O)[nH]1
inactive: [1] -26.4% | [2] 1.85% | [3] -33.9% | [4] 16.8% | [5] 29.6% | [6] -25.3%

c1ccc2c(c1)c1ccccc1n2Cn1c2ccccc2c2ccccc21
inactive: [1] -1.1% | [2] -1.2% | [3] -48.5% | [4] -27.9% | [5] 11.3% | [6] 4.85%

N#CC12CC3CC(CC(C3)C1)C2
inactive: [1] -3.9% | [2] -1.5% | [3] -15% | [4] -45% | [5] -9.3% | [6] 4.35%

CSCCC(N)C(=O)NCCNc1ccc(NCCNC(=O)C(N)CCSC)c2c1C(=O)c1ccccc1C2=O (stereo not given)
inactive: [1] -8.05% | [2] -0.9% | [3] -29% | [4] -0.5% | [5] -30.4% | [6] -44.4%

CCCCCCNC1=C(OC)C(=O)C(NCCCCCC)=C(OC)C1=O
inactive: [1] -7.4% | [2] 7.9% | [3] 2.1% | [4] -54.9% | [5] 8.5% | [6] -13.6%

CC(=O)c1cccc(NC(=O)Nc2ccc(Nc3ccccc3)cc2)c1
inactive: [1] 3.8% | [2] 6.5% | [3] 5.6% | [4] 2.6% | [5] 21.8% | [6] -0.8%

CCCCC(CC)CN(CC)CC (stereo not given)
inactive: [1] -11.1% | [2] -4.25% | [3] -26.5% | [4] -10.4% | [5] 2.8% | [6] 4.85%

CN(C)Cc1cc(C(=O)c2ccccc2)c(O)cc1O
inactive: [1] -38.4% | [2] -4.05% | [3] -0.9% | [4] -23.6% | [5] -2.05% | [6] 13.2%

CC(C)C1CCC2(C)C(CCC3C(C)(CO)CCCC32O)C1 (stereo not given)
inactive: [1] -17.2% | [2] -6.85% | [3] 19.5% | [4] 1.45% | [5] 22.1% | [6] 10%

COc1ccc(CCNC(=O)CC(C)=O)cc1
inactive: [1] -49.2% | [2] -40.5% | [3] -42.3% | [4] 11.4% | [5] -38% | [6] -41.8%

COc1nc(N)c(C(=O)CCl)c(=O)n1C
inactive: [1] 3.35% | [2] -7.5% | [3] 6.5% | [4] 0.35% | [5] -20.6% | [6] 16.5%

COc1cc([C@H]2Oc3cc([C@H]4Oc5cc(O)cc(O)c5C(=O)[C@@H]4O)ccc3O[C@@H]2CO)ccc1O
inactive: [1] 3.15% | [2] 0.55% | [3] 11.8% | [4] -36.4% | [5] 15.5% | [6] 6.05%

CCOP(=O)(OCC)C1=C(P(=O)(OCC)OCC)C(F)(F)C1(F)F
inactive: [1] -9.35% | [2] -5% | [3] -6.7% | [4] -13.1% | [5] -0.95% | [6] -6.3%

O=C1c2ccccc2C(=O)N1n1c(Cc2ccccc2)n[nH]c1=O
inactive: [1] -16.1% | [2] -28.2% | [3] -41.5% | [4] -10.8% | [5] -16.5% | [6] -16.2%

Cc1cc2[nH]c3c(C#N)c(O)c(C(C)C)c(=O)n3c2cc1C
inactive: [1] -1.05% | [2] 7.8% | [3] 11.6% | [4] 1.35% | [5] 10.8% | [6] 11.2%

CCOC(=O)/C(=C/c1cn(C(C)=O)c2ccccc12)P(=O)(OC)OC
inactive: [1] -28.9% | [2] -4.1% | [3] -1.15% | [4] 13.8% | [5] 5.75% | [6] -15.8%

CCN(CC)CCCO
inactive: [1] 27.8% | [2] -12.3% | [3] -7.75% | [4] -8.8% | [5] -4.6% | [6] 20.1%
